Columns and labels:
[1] = target: Serine/threonine-protein kinase MARK2 (Homo sapiens) (UniProt Q7KZI7); conditions: at 1 µM
[2] = target: PAS domain-containing serine/threonine-protein kinase (Homo sapiens) (UniProt Q96RG2); conditions: at 0.1 µM
[3] = target: PAS domain-containing serine/threonine-protein kinase (Homo sapiens) (UniProt Q96RG2); conditions: at 1 µM
[4] = target: Phosphorylase b kinase gamma catalytic chain, skeletal muscle/heart isoform (Homo sapiens) (UniProt Q16816); conditions: at 0.1 µM
[5] = target: Phosphorylase b kinase gamma catalytic chain, skeletal muscle/heart isoform (Homo sapiens) (UniProt Q16816); conditions: at 1 µM
[6] = target: T1, Phosphorylase b kinase gamma catalytic chain, liver/testis isoform (Homo sapiens) (UniProt P15735); conditions: at 0.1 µM
T1 sequence (whole entry): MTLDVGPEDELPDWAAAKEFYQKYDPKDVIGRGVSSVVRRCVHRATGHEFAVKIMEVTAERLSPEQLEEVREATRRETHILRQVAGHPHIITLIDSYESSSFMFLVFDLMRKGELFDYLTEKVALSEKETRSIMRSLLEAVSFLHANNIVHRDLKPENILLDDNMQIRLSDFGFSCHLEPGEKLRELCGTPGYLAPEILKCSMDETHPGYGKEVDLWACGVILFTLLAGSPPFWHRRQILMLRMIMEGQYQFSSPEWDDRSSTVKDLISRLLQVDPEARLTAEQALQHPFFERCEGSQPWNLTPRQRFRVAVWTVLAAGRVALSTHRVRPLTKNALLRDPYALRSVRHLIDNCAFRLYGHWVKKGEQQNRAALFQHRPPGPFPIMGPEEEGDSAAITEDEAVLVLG

[7] = target: T1, Phosphorylase b kinase gamma catalytic chain, liver/testis isoform (Homo sapiens); conditions: at 1 µM
[8] = target: Serine/threonine-protein kinase pim-1 (Homo sapiens) (UniProt P11309); conditions: at 0.1 µM
[9] = target: Serine/threonine-protein kinase pim-1 (Homo sapiens) (UniProt P11309); conditions: at 1 µM
[10] = target: Serine/threonine-protein kinase pim-2 (Homo sapiens) (UniProt Q9P1W9); conditions: at 0.1 µM
[11] = target: Serine/threonine-protein kinase pim-2 (Homo sapiens) (UniProt Q9P1W9); conditions: at 1 µM
[12] = target: Serine/threonine-protein kinase pim-3 (Homo sapiens) (UniProt Q86V86); conditions: at 0.1 µM
[13] = target: Serine/threonine-protein kinase pim-3 (Homo sapiens) (UniProt Q86V86); conditions: at 1 µM
[14] = target: T2, MAP kinase-activated protein kinase 5 (Homo sapiens) (UniProt Q8IW41); conditions: at 0.1 µM
T2 sequence (whole entry): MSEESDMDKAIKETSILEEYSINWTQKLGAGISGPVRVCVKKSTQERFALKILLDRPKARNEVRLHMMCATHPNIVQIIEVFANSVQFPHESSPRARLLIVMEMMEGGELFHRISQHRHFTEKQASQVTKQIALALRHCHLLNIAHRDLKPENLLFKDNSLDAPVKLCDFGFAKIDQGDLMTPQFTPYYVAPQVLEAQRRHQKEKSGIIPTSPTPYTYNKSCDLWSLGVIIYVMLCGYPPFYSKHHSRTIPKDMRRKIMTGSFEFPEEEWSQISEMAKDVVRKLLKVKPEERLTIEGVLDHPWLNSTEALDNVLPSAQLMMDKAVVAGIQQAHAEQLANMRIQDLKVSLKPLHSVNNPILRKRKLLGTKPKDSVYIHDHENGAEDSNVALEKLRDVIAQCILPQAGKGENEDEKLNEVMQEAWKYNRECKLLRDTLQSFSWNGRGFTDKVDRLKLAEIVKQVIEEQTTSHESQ

[15] = target: T2, MAP kinase-activated protein kinase 5 (Homo sapiens); conditions: at 1 µM
[16] = target: Serine/threonine-protein kinase SIK1 (Homo sapiens) (UniProt P57059); conditions: at 0.1 µM
[17] = target: Serine/threonine-protein kinase SIK1 (Homo sapiens) (UniProt P57059); conditions: at 1 µM
[18] = target: Serine/threonine-protein kinase SIK2 (Homo sapiens) (UniProt Q9H0K1); conditions: at 0.1 µM
[19] = target: Serine/threonine-protein kinase SIK2 (Homo sapiens) (UniProt Q9H0K1); conditions: at 1 µM
[20] = target: T3, Serine/threonine-protein kinase TBK1 (Homo sapiens) (UniProt Q9UHD2); conditions: at 0.1 µM;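 further: values are the mean TBK1 inhibition, taken from the GSK PKIS screening data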
T3 sequence (whole entry): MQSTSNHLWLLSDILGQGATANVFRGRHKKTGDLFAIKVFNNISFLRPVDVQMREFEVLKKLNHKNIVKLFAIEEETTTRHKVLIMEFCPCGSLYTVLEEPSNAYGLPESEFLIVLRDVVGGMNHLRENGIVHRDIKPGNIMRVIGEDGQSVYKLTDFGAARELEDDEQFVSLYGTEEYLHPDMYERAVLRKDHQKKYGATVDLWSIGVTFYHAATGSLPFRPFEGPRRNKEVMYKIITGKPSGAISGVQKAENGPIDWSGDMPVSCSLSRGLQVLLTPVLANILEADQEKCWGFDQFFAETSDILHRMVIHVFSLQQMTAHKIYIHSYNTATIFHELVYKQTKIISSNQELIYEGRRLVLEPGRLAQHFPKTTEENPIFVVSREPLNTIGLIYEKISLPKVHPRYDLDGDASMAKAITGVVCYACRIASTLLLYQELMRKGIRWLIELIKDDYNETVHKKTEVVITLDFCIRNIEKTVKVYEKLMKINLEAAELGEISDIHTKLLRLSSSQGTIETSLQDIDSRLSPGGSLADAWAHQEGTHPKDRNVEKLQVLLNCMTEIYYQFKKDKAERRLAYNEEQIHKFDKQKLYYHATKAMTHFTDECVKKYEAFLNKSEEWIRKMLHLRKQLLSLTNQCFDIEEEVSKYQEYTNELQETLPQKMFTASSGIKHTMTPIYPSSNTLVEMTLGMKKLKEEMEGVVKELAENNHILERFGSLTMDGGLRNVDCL

Chain of Phosphorylase b kinase gamma catalytic chain, skeletal muscle/heart isoform (Homo sapiens) (Q16816 whole entry, looked up, canonical isoform): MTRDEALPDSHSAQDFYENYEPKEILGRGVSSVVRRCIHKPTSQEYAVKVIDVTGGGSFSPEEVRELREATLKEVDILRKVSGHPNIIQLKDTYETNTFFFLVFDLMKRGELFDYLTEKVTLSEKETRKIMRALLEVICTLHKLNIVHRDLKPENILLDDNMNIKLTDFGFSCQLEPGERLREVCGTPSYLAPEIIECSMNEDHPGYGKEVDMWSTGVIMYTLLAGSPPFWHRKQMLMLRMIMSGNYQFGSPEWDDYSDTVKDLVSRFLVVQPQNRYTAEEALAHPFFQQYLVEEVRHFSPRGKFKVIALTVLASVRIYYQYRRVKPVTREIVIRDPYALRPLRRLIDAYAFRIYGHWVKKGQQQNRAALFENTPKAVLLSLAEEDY
Chain of Serine/threonine-protein kinase pim-1 (Homo sapiens) (P11309 whole entry, looked up): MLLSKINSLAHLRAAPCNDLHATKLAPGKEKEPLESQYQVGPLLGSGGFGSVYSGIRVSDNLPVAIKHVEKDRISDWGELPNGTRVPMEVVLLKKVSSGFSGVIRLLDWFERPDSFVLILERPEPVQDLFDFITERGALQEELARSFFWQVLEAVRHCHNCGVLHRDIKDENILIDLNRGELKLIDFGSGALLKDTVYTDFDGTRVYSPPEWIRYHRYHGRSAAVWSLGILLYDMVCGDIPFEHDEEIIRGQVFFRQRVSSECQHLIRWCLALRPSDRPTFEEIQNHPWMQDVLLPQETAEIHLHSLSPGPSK
Chain of Serine/threonine-protein kinase SIK1 (Homo sapiens) (P57059 whole entry): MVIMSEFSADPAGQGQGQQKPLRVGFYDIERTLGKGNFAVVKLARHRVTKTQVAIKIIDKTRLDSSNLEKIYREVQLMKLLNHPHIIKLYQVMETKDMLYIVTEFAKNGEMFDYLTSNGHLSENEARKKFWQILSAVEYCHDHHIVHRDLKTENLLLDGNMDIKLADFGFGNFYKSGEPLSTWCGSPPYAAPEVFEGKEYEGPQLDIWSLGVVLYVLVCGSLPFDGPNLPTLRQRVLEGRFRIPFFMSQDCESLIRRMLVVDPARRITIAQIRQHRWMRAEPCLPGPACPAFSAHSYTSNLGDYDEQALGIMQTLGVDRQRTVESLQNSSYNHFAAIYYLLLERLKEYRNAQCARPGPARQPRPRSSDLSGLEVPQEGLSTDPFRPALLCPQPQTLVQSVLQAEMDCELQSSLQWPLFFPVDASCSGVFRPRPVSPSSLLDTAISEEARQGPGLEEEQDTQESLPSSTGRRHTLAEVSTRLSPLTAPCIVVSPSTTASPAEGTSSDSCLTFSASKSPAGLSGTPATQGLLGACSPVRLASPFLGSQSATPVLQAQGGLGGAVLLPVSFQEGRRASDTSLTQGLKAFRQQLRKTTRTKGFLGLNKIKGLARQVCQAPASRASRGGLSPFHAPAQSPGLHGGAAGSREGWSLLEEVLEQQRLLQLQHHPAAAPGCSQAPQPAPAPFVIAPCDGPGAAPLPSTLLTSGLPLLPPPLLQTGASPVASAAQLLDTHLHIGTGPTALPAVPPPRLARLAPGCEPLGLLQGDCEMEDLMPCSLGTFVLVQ
Chain of Serine/threonine-protein kinase pim-2 (Homo sapiens) (Q9P1W9 whole entry, looked up): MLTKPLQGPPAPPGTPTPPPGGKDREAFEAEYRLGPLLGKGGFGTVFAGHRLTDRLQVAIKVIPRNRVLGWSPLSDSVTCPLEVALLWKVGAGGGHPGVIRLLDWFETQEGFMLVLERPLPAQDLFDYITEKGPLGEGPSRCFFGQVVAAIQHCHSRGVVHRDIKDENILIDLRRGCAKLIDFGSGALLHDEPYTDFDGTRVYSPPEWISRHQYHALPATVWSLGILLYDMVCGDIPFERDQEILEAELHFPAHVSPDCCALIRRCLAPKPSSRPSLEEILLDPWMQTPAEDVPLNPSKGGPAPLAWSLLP
Chain of PAS domain-containing serine/threonine-protein kinase (Homo sapiens) (Q96RG2 whole entry, the tested form may be a part, canonical isoform): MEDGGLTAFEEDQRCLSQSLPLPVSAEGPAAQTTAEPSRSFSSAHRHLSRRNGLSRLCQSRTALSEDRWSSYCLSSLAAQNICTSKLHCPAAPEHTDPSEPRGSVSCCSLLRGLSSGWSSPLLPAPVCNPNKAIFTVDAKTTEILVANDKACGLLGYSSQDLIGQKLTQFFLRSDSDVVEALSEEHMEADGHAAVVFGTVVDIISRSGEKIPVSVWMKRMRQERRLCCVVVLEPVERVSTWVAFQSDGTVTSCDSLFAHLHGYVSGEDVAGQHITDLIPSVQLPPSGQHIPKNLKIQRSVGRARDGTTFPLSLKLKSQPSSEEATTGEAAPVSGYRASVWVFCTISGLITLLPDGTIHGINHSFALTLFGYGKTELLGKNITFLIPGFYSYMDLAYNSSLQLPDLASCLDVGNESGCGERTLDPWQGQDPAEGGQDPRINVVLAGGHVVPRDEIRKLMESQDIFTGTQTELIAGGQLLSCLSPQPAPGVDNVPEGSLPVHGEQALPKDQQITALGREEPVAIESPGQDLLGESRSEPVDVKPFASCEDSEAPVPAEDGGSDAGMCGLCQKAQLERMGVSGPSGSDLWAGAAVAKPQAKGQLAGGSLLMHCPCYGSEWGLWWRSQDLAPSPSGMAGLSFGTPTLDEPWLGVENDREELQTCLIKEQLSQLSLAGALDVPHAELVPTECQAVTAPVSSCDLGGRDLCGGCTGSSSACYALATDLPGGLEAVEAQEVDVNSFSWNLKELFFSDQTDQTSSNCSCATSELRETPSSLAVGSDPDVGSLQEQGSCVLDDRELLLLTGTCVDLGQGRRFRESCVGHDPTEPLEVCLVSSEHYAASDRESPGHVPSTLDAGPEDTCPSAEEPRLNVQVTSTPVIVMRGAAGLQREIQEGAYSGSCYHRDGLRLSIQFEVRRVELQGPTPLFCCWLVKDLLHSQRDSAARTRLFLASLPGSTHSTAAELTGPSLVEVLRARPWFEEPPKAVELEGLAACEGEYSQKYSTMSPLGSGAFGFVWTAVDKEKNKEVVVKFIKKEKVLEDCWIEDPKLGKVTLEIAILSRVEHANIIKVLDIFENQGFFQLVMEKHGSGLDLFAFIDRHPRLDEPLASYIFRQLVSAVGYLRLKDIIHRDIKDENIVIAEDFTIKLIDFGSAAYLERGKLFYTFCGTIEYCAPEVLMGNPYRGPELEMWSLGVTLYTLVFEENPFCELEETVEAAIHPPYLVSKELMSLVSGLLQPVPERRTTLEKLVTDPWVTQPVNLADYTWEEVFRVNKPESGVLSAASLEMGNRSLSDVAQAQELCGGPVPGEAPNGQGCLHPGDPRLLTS
Chain of Serine/threonine-protein kinase MARK2 (Homo sapiens) (Q7KZI7 whole entry, the tested form may be a part): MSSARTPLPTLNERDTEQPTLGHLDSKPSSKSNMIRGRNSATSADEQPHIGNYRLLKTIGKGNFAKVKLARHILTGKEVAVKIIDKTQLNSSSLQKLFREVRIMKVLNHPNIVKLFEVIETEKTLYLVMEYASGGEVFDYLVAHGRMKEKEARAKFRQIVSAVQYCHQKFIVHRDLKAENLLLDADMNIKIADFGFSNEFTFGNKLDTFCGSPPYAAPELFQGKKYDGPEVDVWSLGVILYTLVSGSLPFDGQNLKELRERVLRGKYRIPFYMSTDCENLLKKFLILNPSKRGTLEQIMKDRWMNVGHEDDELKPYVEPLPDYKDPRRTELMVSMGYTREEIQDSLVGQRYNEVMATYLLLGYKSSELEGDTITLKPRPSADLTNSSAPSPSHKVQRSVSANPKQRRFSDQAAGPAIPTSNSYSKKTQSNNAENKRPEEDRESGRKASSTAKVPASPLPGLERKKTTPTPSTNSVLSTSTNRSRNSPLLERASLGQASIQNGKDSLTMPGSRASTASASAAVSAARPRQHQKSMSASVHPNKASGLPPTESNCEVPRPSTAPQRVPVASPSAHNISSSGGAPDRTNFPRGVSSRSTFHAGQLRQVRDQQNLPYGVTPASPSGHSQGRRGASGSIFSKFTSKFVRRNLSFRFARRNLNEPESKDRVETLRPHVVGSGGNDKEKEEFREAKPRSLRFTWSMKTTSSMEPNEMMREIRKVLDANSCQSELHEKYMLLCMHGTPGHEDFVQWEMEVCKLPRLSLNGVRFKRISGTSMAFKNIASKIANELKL
Chain of Serine/threonine-protein kinase SIK2 (Homo sapiens) (Q9H0K1 whole entry, looked up): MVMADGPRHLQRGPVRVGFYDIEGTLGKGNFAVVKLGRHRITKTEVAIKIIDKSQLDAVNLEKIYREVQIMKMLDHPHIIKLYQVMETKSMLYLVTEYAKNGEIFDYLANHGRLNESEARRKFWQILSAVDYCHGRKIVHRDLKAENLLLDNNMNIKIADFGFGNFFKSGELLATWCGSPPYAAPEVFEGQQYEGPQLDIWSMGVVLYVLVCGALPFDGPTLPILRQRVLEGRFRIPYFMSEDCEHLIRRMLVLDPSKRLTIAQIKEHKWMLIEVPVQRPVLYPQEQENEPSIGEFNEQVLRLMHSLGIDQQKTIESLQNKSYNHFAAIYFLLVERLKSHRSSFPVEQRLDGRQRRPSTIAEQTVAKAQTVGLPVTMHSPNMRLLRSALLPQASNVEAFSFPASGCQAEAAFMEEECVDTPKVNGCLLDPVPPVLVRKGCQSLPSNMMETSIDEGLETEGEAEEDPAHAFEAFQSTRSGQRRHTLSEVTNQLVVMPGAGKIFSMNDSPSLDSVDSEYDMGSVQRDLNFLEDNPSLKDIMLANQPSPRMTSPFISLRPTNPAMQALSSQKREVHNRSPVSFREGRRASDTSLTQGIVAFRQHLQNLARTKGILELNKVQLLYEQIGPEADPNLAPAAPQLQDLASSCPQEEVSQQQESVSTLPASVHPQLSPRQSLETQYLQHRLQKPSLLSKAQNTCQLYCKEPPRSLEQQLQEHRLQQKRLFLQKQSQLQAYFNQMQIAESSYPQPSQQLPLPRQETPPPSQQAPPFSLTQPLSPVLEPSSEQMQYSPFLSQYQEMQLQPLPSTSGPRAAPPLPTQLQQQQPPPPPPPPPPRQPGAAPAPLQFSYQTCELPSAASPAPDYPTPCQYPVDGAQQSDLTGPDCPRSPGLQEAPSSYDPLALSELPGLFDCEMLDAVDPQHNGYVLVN

## CCN(CC)Cc1ccc(Nc2nccc(-c3cnn4ncccc34)n2)cc1
[1]
  inhibition: 16.2%
[2]
  inhibition: -0.55%
[3]
  inhibition: -0.46%
[4]
  inhibition: 6.04%
[5]
  inhibition: 28.2%
[6]
  inhibition: 5.93%
[7]
  inhibition: 15.3%
[8]
  inhibition: 2.49%
[9]
  inhibition: 23%
[10]
  inhibition: -3.66%
[11]
  inhibition: -0.59%
[12]
  inhibition: 6.38%
[13]
  inhibition: 37.2%
[14]
  inhibition: 1.44%
[15]
  inhibition: 2.13%
[16]
  inhibition: 2.61%
[17]
  inhibition: 24.1%
[18]
  inhibition: 10.8%
[19]
  inhibition: 47.2%
[20]
  inhibition: 5.04%

## NC(=O)c1ccc(Oc2nccc(-c3c(-c4ccc(F)cc4)ncn3C3CCNCC3)n2)cc1
[1]
  inhibition: 4.02%
[2]
  inhibition: -1.25%
[3]
  inhibition: -0.29%
[4]
  inhibition: 3.06%
[5]
  inhibition: 5.58%
[6]
  inhibition: 5.89%
[7]
  inhibition: 5.72%
[8]
  inhibition: 0.9%
[9]
  inhibition: 1.7%
[10]
  inhibition: -0.5%
[11]
  inhibition: -0.49%
[12]
  inhibition: 0.26%
[13]
  inhibition: 1.82%
[14]
  inhibition: 3.51%
[15]
  inhibition: 2.54%
[16]
  inhibition: 4.73%
[17]
  inhibition: 11.3%
[18]
  inhibition: 7.22%
[19]
  inhibition: 3.63%
[20]
  inhibition: 3.9%

## COc1cccc(/C=N/Nc2ncnc3c2cnn3-c2cccc(OC)c2)c1
[1]
  inhibition: 0.57%
[2]
  inhibition: -0.3%
[3]
  inhibition: -1.16%
[4]
  inhibition: 0.94%
[5]
  inhibition: 2.68%
[6]
  inhibition: 3.6%
[7]
  inhibition: 2.4%
[8]
  inhibition: 0.63%
[9]
  inhibition: 1.58%
[10]
  inhibition: -0.75%
[11]
  inhibition: -0.53%
[12]
  inhibition: 0.38%
[13]
  inhibition: 0.16%
[14]
  inhibition: 0.99%
[15]
  inhibition: 1.08%
[16]
  inhibition: 5.07%
[17]
  inhibition: 8.61%
[18]
  inhibition: 5.87%
[19]
  inhibition: 6.63%
[20]
  inhibition: 3.28%

## C[C@@H](Oc1cc(-n2cnc3ccc(OCC4CCN(C)CC4)cc32)sc1C(N)=O)c1ccccc1Cl
[1]
  inhibition: 19.7%
[2]
  inhibition: -0.74%
[3]
  inhibition: 3.45%
[4]
  inhibition: 2.43%
[5]
  inhibition: 10.2%
[6]
  inhibition: 8.59%
[7]
  inhibition: 9.94%
[8]
  inhibition: 18.5%
[9]
  inhibition: 70%
[10]
  inhibition: 0.64%
[11]
  inhibition: 2.74%
[12]
  inhibition: 11.4%
[13]
  inhibition: 52.7%
[14]
  inhibition: 1.77%
[15]
  inhibition: 2.11%
[16]
  inhibition: 11.5%
[17]
  inhibition: 42%
[18]
  inhibition: 7.32%
[19]
  inhibition: 22%
[20]
  inhibition: 4.93%

## CS(=O)(=O)CCNCc1cc(-c2cc3c(Nc4ccc(OCc5cccc(F)c5)c(Cl)c4)ncnc3s2)cs1
[1]
  inhibition: 0.65%
[2]
  inhibition: -1.66%
[3]
  inhibition: -1.38%
[4]
  inhibition: 1.42%
[5]
  inhibition: 3.57%
[6]
  inhibition: 3.77%
[7]
  inhibition: 4.76%
[8]
  inhibition: 1.41%
[9]
  inhibition: 2.26%
[10]
  inhibition: -0.84%
[11]
  inhibition: -0.99%
[12]
  inhibition: 0.08%
[13]
  inhibition: 2.3%
[14]
  inhibition: 2.2%
[15]
  inhibition: 1.6%
[16]
  inhibition: 7.53%
[17]
  inhibition: 7.6%
[18]
  inhibition: 7.98%
[19]
  inhibition: 0.61%
[20]
  inhibition: 5.03%

## Cc1ccc(NC(=O)c2ccoc2)cc1-c1ccc(C(=O)NCC2CC2)cc1
[1]
  inhibition: -0.97%
[2]
  inhibition: 1.03%
[3]
  inhibition: 0.47%
[4]
  inhibition: 3.88%
[5]
  inhibition: 1.73%
[6]
  inhibition: 3.37%
[7]
  inhibition: 3.24%
[8]
  inhibition: 0.53%
[9]
  inhibition: 0.47%
[10]
  inhibition: -0.3%
[11]
  inhibition: 0.6%
[12]
  inhibition: 0.71%
[13]
  inhibition: -0.9%
[14]
  inhibition: 0.96%
[15]
  inhibition: 0.83%
[16]
  inhibition: 2.51%
[17]
  inhibition: 0.11%
[18]
  inhibition: 5.39%
[19]
  inhibition: 5.33%
[20]
  inhibition: 0.28%

## c1ccc(-c2n[nH]cc2-c2ccnc(-c3ccc(OCCN4CCOCC4)cc3)c2)nc1
[1]
  inhibition: 6.97%
[2]
  inhibition: 4.29%
[3]
  inhibition: 2.12%
[4]
  inhibition: 3.14%
[5]
  inhibition: 5.98%
[6]
  inhibition: -1.14%
[7]
  inhibition: -3.23%
[8]
  inhibition: 1.29%
[9]
  inhibition: 1.87%
[10]
  inhibition: 7.01%
[11]
  inhibition: 5.56%
[12]
  inhibition: 5.26%
[13]
  inhibition: 3.99%
[14]
  inhibition: -1.14%
[15]
  inhibition: -0.78%
[16]
  inhibition: 0.04%
[17]
  inhibition: -2.45%
[18]
  inhibition: -6.26%
[19]
  inhibition: -0.03%
[20]
  inhibition: 1.5%

— ChEMBL document CHEMBL1961873, “Compounds: GSK PKIS; Assays: Nanosyn kinase panel” (2012)
